Consider 43 sequences from publication PMC10726135, “HNF4α isoforms regulate the circadian balance between carbohydrate and lipid metabolism in the liver”.

Over roughly 18,000 sequences, “log2 normalized intensity” has its median near 0.39; the highest 2% begin near 6.6. Many of the other results were omitted from the sample, so the highest values are more common in it than they were.

For this assay, the target named is T1, HNF4alpha2 (COS-7 nuclear extract) (Homo sapiens, UniProt P41235 1-474).
T1 sequence: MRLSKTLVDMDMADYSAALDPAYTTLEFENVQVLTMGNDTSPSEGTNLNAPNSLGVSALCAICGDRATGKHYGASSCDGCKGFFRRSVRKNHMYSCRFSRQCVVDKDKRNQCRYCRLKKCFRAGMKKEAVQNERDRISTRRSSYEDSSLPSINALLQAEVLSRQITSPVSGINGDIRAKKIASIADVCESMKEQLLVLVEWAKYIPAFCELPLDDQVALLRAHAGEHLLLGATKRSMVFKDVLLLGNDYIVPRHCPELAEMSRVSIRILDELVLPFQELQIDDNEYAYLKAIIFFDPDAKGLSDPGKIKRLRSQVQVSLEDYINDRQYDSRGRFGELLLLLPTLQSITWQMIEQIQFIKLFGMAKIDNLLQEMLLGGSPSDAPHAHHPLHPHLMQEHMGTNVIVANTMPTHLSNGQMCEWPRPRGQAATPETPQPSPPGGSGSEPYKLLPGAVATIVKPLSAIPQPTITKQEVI
Kind of assay: protein-binding microarray; COS-7 nuclear extract on double-stranded Agilent 4x180k PBM; binding buffer, salt, pH and temperature not given in the material; high values mean tight binding. Conditions: chain copies: 2; label: 3' end of strand 1 on the slide; dsDNA, one strand shown. In short, it runs like this: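 COS-7 cells were transiently transfected by CaPO4 with an expression vector for a human HNF4α isoform, and nuclear extracts were prepared from them. The extracts were applied to a custom Agilent SurePrint G3 4x180k array of double-stranded ~60-nt oligonucleotides, with ~44,000 test sequences spotted in quadruplicate. An Agilent G2565CA scanner imaged bound HNF4α at 2-µm resolution. Binding signal is the background-corrected, normalized gProcessedSignal from Agilent software.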
“AGCCCCAACCCACTGTTGCCCCTTCCAAAGGCCTAGGGAGATTAGAGTATCGGTCGA”: the binding signal came to 4.68 log2 normalized intensity.
The same measure for “GCTGAGGAATTTGGACTTCAGCCCAGGCTGGCCTAGGGAGATTAGAGTATCGGTCGA”: 3.66 log2 normalized intensity; for “GCAAAGGTCAGCTCATTCCCTAGGGCTCGGGCCTAGGGAGATTAGAGTATCGGTCGA”: -0.876 log2 normalized intensity.
The same measure for “CATTCTACCCCTGTGGTTGACCTTTAGTCTGCCTAGGGAGATTAGAGTATCGGTCGA”: 7.73 log2 normalized intensity.
The same measure for “GTCTGCTGCCCAGACACACAATATTATGTTGCCTAGGGAGATTAGAGTATCGGTCGA”: -0.79 log2 normalized intensity; for “TCACAAAGGGCTGAGGTTAAAGTCCACATTGCCTAGGGAGATTAGAGTATCGGTCGA”: 7.04 log2 normalized intensity; for “TGCCTGCAGGAGAGAGCAAAGTCCACGCATGCCTAGGGAGATTAGAGTATCGGTCGA”: 6.29 log2 normalized intensity.
As to “ATGAAGATATATTCCTTCAGGAAGGCCTGTGCCTAGGGAGATTAGAGTATCGGTCGA”, the binding signal stood at 0.708 log2 normalized intensity.
The same measure for “AAAAGTGACCTTTGCTCCAGTTCCCAATAAGCCTAGGGAGATTAGAGTATCGGTCGA”: 5.9 log2 normalized intensity.
The same measure for “TCTTCCTAGGCAATCCCATGACCTTTGTACGCCTAGGGAGATTAGAGTATCGGTCGA”: 8.78 log2 normalized intensity.
The same measure for “ATAAGTTTTCTCATAAAACACCCACCTTGTGCCTAGGGAGATTAGAGTATCGGTCGA”: -0.452 log2 normalized intensity; for “ACCTTTGCCCTGGATCTTGAAGCAGAAAACGCCTAGGGAGATTAGAGTATCGGTCGA”: 1.58 log2 normalized intensity.
“TCTTTGATTAGGAAAGGGAACTCCCTGACCGCCTAGGGAGATTAGAGTATCGGTCGA”: the binding signal amounted to -0.639 log2 normalized intensity.
The same measure for “TTGCCATGACCTTTGAAGCCCAGAACACTCGCCTAGGGAGATTAGAGTATCGGTCGA”: 3.59 log2 normalized intensity; for “ATTTTCCCACTTGTATGTCCAAGGGTCACTGCCTAGGGAGATTAGAGTATCGGTCGA”: 4.44 log2 normalized intensity; for “GAGGCAGCAAGGTCAAAGTGCGTCCTGTGGGCCTAGGGAGATTAGAGTATCGGTCGA”: 3.92 log2 normalized intensity.
The same measure for “AGATAGCATTCCAAGAGAGCAAAGTGCTTTGCCTAGGGAGATTAGAGTATCGGTCGA”: 0.587 log2 normalized intensity; for “CCCACGTACATTGCACCCTCCAGGAGCCCCGCCTAGGGAGATTAGAGTATCGGTCGA”: 2.07 log2 normalized intensity.
As for “CTTGGACTTTAACCTTTAGATTACTAGGAAGCCTAGGGAGATTAGAGTATCGGTCGA”, the binding signal amounted to 6.18 log2 normalized intensity.
Consider “CTCCTGGACTTTGGTCTCATGGGCCTAAACGCCTAGGGAGATTAGAGTATCGGTCGA”, for which the binding signal came to 4.65 log2 normalized intensity.
Take “CTTGTCCTTGACCCTTCCTCCCATTTGCTGGCCTAGGGAGATTAGAGTATCGGTCGA”: the binding signal amounted to 2.29 log2 normalized intensity.
The same measure for “GAACTTTGACTTATTTAGTAGTGGCAAGAGGCCTAGGGAGATTAGAGTATCGGTCGA”: 2.7 log2 normalized intensity.
The same measure for “GAAATGGTGGACTTTGTAGCTCAAACAGTCGCCTAGGGAGATTAGAGTATCGGTCGA”: 3.13 log2 normalized intensity; for “TTCTGTTCAATGGTGCTTTTGATATTGTTGGCCTAGGGAGATTAGAGTATCGGTCGA”: 2.06 log2 normalized intensity.
The same measure for “GTCTAGATGCTGGGCAGCTTGTGTGCGTTTGCCTAGGGAGATTAGAGTATCGGTCGA”: 1.56 log2 normalized intensity; for “AACTGTACTTTGGACTGGGGACCTGGTCTGGCCTAGGGAGATTAGAGTATCGGTCGA”: 4.13 log2 normalized intensity.
With “TGCCTCTTTTCTGCTTTTGGAATTTGACCTGCCTAGGGAGATTAGAGTATCGGTCGA”, the binding signal came to 7.84 log2 normalized intensity.
The same measure for “AGGTCAAAGTGCAACTACAAGGAGCAGCCTGCCTAGGGAGATTAGAGTATCGGTCGA”: 3.48 log2 normalized intensity; for “AGAGCTCAGAAGCCACCAGTGCAAATATAAGCCTAGGGAGATTAGAGTATCGGTCGA”: -0.972 log2 normalized intensity.
The same measure for “TCAGGCCATTTCACCTTTGCCCTGTCAGTCGCCTAGGGAGATTAGAGTATCGGTCGA”: 5.88 log2 normalized intensity; for “AGCAGTCCCTTCCCCCCTCCTCATTGAGAGGCCTAGGGAGATTAGAGTATCGGTCGA”: 4.37 log2 normalized intensity; for “CATGTGGTCCTAAGACTAACCTTTGACCATGCCTAGGGAGATTAGAGTATCGGTCGA”: 7.89 log2 normalized intensity.
The same measure for “AGGGGTTACTAGTGAGTTGGACTTTGGACCGCCTAGGGAGATTAGAGTATCGGTCGA”: 11.6 log2 normalized intensity.
With “GTGGGCAAGTTATCTCGGGGTGGCATGTATGCCTAGGGAGATTAGAGTATCGGTCGA”, the binding signal amounted to 1.14 log2 normalized intensity.
The same measure for “GAGGAGAGAGTAAATAATTGATGAAACAGGGCCTAGGGAGATTAGAGTATCGGTCGA”: -0.991 log2 normalized intensity; for “GGTCAACACAATCTGATAGTTGATTGATTGGCCTAGGGAGATTAGAGTATCGGTCGA”: 0.627 log2 normalized intensity; for “GACAGGATATTTTGAGGGCTCAAAGGTTACGCCTAGGGAGATTAGAGTATCGGTCGA”: 5.37 log2 normalized intensity.
As for “TGGACTTTGGTCCTGGTCAGACTTGCCACGGCCTAGGGAGATTAGAGTATCGGTCGA”, the binding signal stood at 4.5 log2 normalized intensity.
The same measure for “AGAAATCCACACAGCACTGACCTTTGAGAGGCCTAGGGAGATTAGAGTATCGGTCGA”: 4.92 log2 normalized intensity.
As for “GAGGCTGCTCTCTGTCCCTGCACCCTACCCGCCTAGGGAGATTAGAGTATCGGTCGA”, the binding signal turned out to be 1.6 log2 normalized intensity.
As for “CTCAAGTGACCTTTGACCTCTGGCCTTTGCGCCTAGGGAGATTAGAGTATCGGTCGA”, the binding signal came out at 10.2 log2 normalized intensity.
In the case of “AAAGAGATTGGACTTTGGCCTGTGAATCCAGCCTAGGGAGATTAGAGTATCGGTCGA”, the binding signal stood at 8.37 log2 normalized intensity.
The same measure for “GCCACATTCCCCGACTCCTGGGTGTGAGATGCCTAGGGAGATTAGAGTATCGGTCGA”: 0.517 log2 normalized intensity.
